Screening data: PubChem BioAssay, Broad Institute
Shown is part of a subset that was picked to be rich in hits.
NOMO-1 viab: STK33 inhibitor candidate reducing NOMO-1 cell viability; NOMO-1 AML viability, CellTiter-Glo luminescence, 72 h; inhibition, % (concentration not given with the values); actives 7.5% (n = 37,000); AID 2330; in the data active means inhibition above about 80%; inconclusive means no clear call, values can overlap the other calls
PD-1 reversal: reversal of PD-1 mediated T-cell inhibition; primary human CD4 T cells, PD-L1 beads, CellTiter-Glo 96 h; activation, % (test concentration not listed); 29,000 tested, under 10 active; call rule not given here
YB-1 expression: YB-1 expression inhibition | delta delta Cp (YB-1 minus CDIP) (test concentration not listed) | actives 0.37% (n = 30,000) | AID 434959 | U2OS, qRT-PCR YB-1 vs CDIP delta delta Cp, 16 h; hits give high values; zero = DMSO, each unit about twofold;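 active means delta delta Cp rounded down to an integer at or above 3, about 3 SD of DMSO wells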;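 further: higher means less YB-1 transcript or more CDIP transcript relative to DMSO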
ROS inducer: cancer cell ROS induction | actives 2% (n = 46,000) | U2OS ROS induction, H2DCF-DA fluorescence | ROS induction (% of piperlongumine), % at 10 µM; in the data active means ROS induction above about 79%, passing the limit was not always enough; inconclusive means no clear call, values can overlap the other calls
A number is an active result; 0 = inactive; ? = inconclusive; - = no result shown; ! = not active in a repeat.

SMILES | NOMO-1 viab | PD-1 reversal | YB-1 expression | ROS inducer
Cc1c(Cl)cccc1NC(=O)C(C)N(c1ccc(Oc2ccccc2)cc1)S(C)(=O)=O (configuration not stated) | 0 | 0 | - | 0
Cc1ccc(NC(=O)c2ccc(NCc3cccnc3)c([N+](=O)[O-])c2)cc1Cl | 0 | - | - | -
COC(=O)c1cc(NC(=O)CC2Sc3ccccc3NC2=O)cc(C(=O)OC)c1 (configuration not stated) | 113 | - | - | -
Cc1ccc2[nH]c(=O)c3cc(C(=O)NCCCN4CCN(c5ccc(F)cc5)CC4)sc3c2c1 | - | - | - | 0
COC(=O)c1c(NC(=O)CC2Sc3ccccc3NC2=O)sc(C)c1C (configuration not stated) | 0 | 0 | - | 0
COc1ccc(-c2oc3ncn(CC(C)C)c(=N)c3c2-c2ccc(OC)cc2)cc1 | - | - | - | 94.4
O=C(CN1CC(=O)Oc2ccccc21)OCC(=O)c1ccccc1 | 103 | 0 | 0 | 0
Cc1noc(C)c1NC(=O)Nc1ccc2c(c1)CC(=O)N([C@H](C)CO)C[C@@H](C)[C@@H](CN(C)Cc1ccc(C(=O)Nc3ccccc3N)cc1)O2 | 0 | 0 | 0 | 0
COc1ccc(-c2csc(N3N=C(C)C(C(c4ccc(Cl)cc4)C(C#N)C(N)=O)C3=O)n2)cc1 (configuration not stated) | - | - | - | 0
Cc1nn(C(C)(C)C)c(OC(=O)c2cccc(Br)c2)c1S(=O)(=O)c1ccccc1 | 119 | 0 | - | 0
Cc1cc(C)nc(/N=C2\NC(=O)CC(C(=O)O)N2c2cccc(C(F)(F)F)c2)n1 (configuration not stated) | 0 | 0 | - | 0
CC(Oc1ccc(Cl)cc1Cl)C(=O)Nc1nc2c(s1)C(=O)CC(C)(C)C2 (configuration not stated) | - | - | - | 0
Cc1ccc(-c2cc(C(F)F)n3ncc(C(=O)NCc4cn(C)nc4C)c3n2)cc1 | 0 | 0 | - | 135
CCC1(C)Cc2c(sc3nc(SC)nc(SCC(=O)Nc4ccc(C)cc4)c23)CO1 (configuration not stated) | 0 | - | - | -
C[C@@H]1CN([C@@H](C)CO)C(=O)Cc2cc(NC(=O)NC3CCCCC3)ccc2O[C@@H]1CN(C)Cc1ccc(Cl)c(Cl)c1 | 110.7 | - | 0 | 0
C/C(=C/c1ccccc1)C(=O)Nc1ccc2nc3n(c(=O)c2c1)CCCCC3 | - | - | - | 0
C[C@@H]1CN([C@H](C)CO)C(=O)Cc2cc(NS(=O)(=O)c3ccccc3)ccc2O[C@@H]1CN(C)Cc1ccc(Cl)c(Cl)c1 | 84.9 | 0 | 0 | 0
Cc1cc(C)cc(NC(=O)COc2ccc(N3CC(C(N)=O)CC3=O)cc2)c1 (configuration not stated) | 0 | 0 | - | 0
CC/C(=C(\c1ccccc1)c1ccc(OCCN(C)C)cc1)c1ccccc1 | 96! | 0 | 0 | 0
C[C@H](CO)N1C[C@H](C)[C@H](CN(C)C(=O)NC2CCCC2)Oc2ncc(-c3cccc(C(F)(F)F)c3)cc2C1=O | - | - | 0 | 122
Cc1cc(-c2ccc3ccccc3n2)nc2ccc3ccccc3c12 | 0 | 0 | 0 | 0
O[C@@H]1[C@@H](O)C=C2CCN3Cc4cc5c(cc4[C@H]1C23)OCO5 (some centres not stated) | 114 | - | 0 | 0
CN(C)c1nc(C(C)(C)C)cc2c1C(=O)NC2=O | 0 | 0 | 0 | 0
Cc1noc(C)c1S(=O)(=O)Nc1ccc2c(c1)C(=O)N([C@@H](C)CO)C[C@H](C)[C@@H](CN(C)Cc1ccc(C(=O)Nc3ccccc3N)cc1)O2 | 0 | 0 | 0 | 0
COC(=O)c1c(-c2ccccc2)csc1NC(=O)c1cc2cccc(OC)c2oc1=O | 0 | 0 | - | 0
SMILES | NOMO-1 viab | PD-1 reversal | YB-1 expression | ROS inducer
O=C(CCCCCCC(=O)Nc1ccccc1O)N/N=C/c1ccc(O)cc1O | - | - | 0 | 0
COc1ccc(C(=O)NC(c2c(C)[nH]n(-c3ccccc3)c2=O)(C(F)(F)F)C(F)(F)F)cc1 | - | - | - | 0
C[C@@H]1CCCCO[C@H](CN(C)C(=O)C2CCCCC2)[C@@H](C)CN([C@H](C)CO)C(=O)c2cc(NS(=O)(=O)c3ccc(Cl)cc3)ccc2O1 | 0 | - | 0 | 0
C=CCN1C(C(=O)c2ccccc2)=C(OC(=O)c2ccccc2)c2ccccc2S1(=O)=O | 107.9 | 0 | 0 | 0
C[C@@H]1CN([C@@H](C)CO)C(=O)c2cccc(NC(=O)CCCCCC(=O)Nc3ccccc3N)c2O[C@H]1CN(C)Cc1ccc(Cl)c(Cl)c1 | 138 | 0 | 0 | 154
C[C@@H]1CN([C@H](C)CO)C(=O)c2cc(NC(=O)Nc3cccc4ccccc34)ccc2O[C@@H]1CN(C)Cc1ccc(C(=O)Nc2ccccc2N)cc1 | 105 | 0 | 0 | 0
COc1ccc(C#Cc2ccc3c(c2)[C@]2(C(=O)N3)[C@H](C(=O)N3CCc4cc(OC)c(OC)cc4C3)[C@H]3C(=O)O[C@H](c4ccccc4)[C@H](c4ccccc4)N3[C@@H]2c2ccccc2OCCO)cc1 | - | - | 0 | 0
